An excerpt weighted towards active compounds, which were near 7.4% of everything screened.
NPC1 promoter act: activators of NPC1 promoter. Huh7 NPC1 promoter luciferase reporter, 24 h. Potency, µM (titrated, usually from 9.22 µM), inactives show top-dose activation, hits mostly activators. 320,000 tested, 2.4% active; further: % of control where 0% means no effect; nearly all actives have a fitted effect of over 60% in size
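Quantitative HTS used a cell-based reporter: Huh7 cells stably bearing the NPC1 promoter upstream of luciferase were treated with compounds for 24 h, and promoter activation was read as luminescence.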
SMN2 splice enh: SMN2 splice variant enhancement; 210,000 tested, 2.8% active; HEK293 SMN2-luciferase splicing reporter, luminescence, 30-36 h; AID 1458; Potency, µM (doses to about 46.1 µM), inactives show at the top dose activity change, positive = activation, hits mostly activators; further: % of control where 0% means no effect; nearly all actives have a fitted effect of over 55% in size
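HEK293 cells carry an SMN2 […]–luciferase reporter in which exon 7 inclusion puts luciferase in frame. Cells were plated 10-12 h before compound addition, then incubated 30-36 h at 37C. ONE-Glo luminescence was read; sodium butyrate at 4.5 mM final served as control.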
Rab9 promoter act: activates the Rab9 promoter; Huh7 Rab9 promoter-luciferase reporter, luminescence, 24 h; Potency, µM (highest dose often 9.22 µM), without a hit: at the highest dose activation, negative = inhibition, most hits filed as activators; 320,000 tested, 2.8% active; further: % of control where 0% means no effect; nearly all actives have a fitted effect of over 60% in size
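Luminescence read-out: Huh7 cells stably expressing Rab9-luciferase, treated 24 h with compound at 37 °C, then lysed with luciferase reagent for 10 min at ambient before reading.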
FLuc counter: counter-screen for miR-21 project: firefly luciferase inhibitors or activators. P08659. purified FLuc, Km substrates, luminescence inhibition. Potency, µM (series often up to 57.5 µM), inactives show at the highest dose activity change, negative = inhibition, actives largely listed as inhibitors. 360,000 tested, 6.9% active. AID 588342;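 further: plate controls were vehicle for no effect and reference inhibitor for full effect; nearly all actives have a fitted effect of over 55% in size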
Target sequence (P08659 whole entry, looked up): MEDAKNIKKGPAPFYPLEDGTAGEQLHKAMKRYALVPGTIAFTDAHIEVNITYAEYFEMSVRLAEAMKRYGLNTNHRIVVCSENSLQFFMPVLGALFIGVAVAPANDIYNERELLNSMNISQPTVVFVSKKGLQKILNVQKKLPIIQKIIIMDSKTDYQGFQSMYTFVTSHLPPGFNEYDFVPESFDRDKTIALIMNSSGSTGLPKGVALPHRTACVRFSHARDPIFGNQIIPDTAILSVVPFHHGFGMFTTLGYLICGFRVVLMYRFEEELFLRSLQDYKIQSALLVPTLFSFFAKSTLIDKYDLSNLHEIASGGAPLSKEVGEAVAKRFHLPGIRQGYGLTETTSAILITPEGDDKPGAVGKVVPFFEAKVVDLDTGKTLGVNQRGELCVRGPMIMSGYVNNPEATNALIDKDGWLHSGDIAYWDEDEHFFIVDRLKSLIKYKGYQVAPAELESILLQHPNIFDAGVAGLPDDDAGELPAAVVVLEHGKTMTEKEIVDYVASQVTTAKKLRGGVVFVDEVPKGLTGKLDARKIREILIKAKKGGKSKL
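Purified P. pyralis luciferase (10nM final) with 10uM D-luciferin and 10uM ATP (Km levels) in 50mM Tris acetate pH 7.5, 10mM Mg acetate, 0.01% Tween-20, 0.05% BSA; qHTS 6-point titration, ~60 µM downward; luminescence read.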
ELG1 genotox: inducers of genotoxicity in HEK293T ELG1-luciferase cells; HEK293T ELG1-luciferase reporter, luminescence, 16 h; 330,000 tested, 1.3% active; Potency, µM (series often up to 46 µM), inactives show top-dose activity change, positive = activation, hits mostly activators; further: % of control where 0% means no effect; nearly all actives have a fitted effect of over 60% in size
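Screening used a luciferase reporter fused to human ELG1 in HEK293T cells. Luminescence was read on a CCD plate imager after 16 hr exposure and 30 min ONE-Glo incubation.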
An asterisk follows results filed as active; ? = inconclusive; / = no result given; [ ] = another dose, or the depositor's remark. The call rests on the fitted dose curve; in most records, active means well fitted curve in the direction sought with a large enough effect; inconclusive means small, poorly fitted or top-dose-only effect, or another doubt; inactive means no such curve, though single readings can be large; an effect the other way counts as inactive or inconclusive. Potency means the concentration at half of the fitted maximal effect.

SMILES | NPC1 promoter act | SMN2 splice enh | Rab9 promoter act | FLuc counter | ELG1 genotox
Fc1cccc(CSc2ccc(-c3ccc4c(c3)OCO4)nn2)c1 | 12% | ? | 17% | 11µM* | 26%
CC1CCN(C(=O)c2cc3c(=O)n(C)c4cc(Cl)ccc4c3s2)CC1 | / | 0% | / | 0% | /
O=C(O)CCCc1nc2ccccc2s1 | -1% | ? | -1% | ? | 3%
C=CC1=C2C=C(C3CC3)N(Cc3ccco3)C=C2C(=O)C(C)(OC(=O)c2ccco2)C1=O (stereo unspecified) | / | 0%[9.22 µM] | / | / | /
O=C(CSc1ncn[nH]1)Nc1ccc(OCc2ccccc2)cc1 | 29% | ? | ? | 17µM* | ?
N/C(=N\OC(=O)c1ccc(Cl)cc1Cl)c1ccccn1 | 0.32µM* | / | 0.11µM* | 0.095µM* | 0.26µM*
O=C(c1cc(-c2ccccc2O)on1)N1CCCCC1 | / | 20µM* | / | 8.5µM* | /
O=C1/C(=C/c2ccc(Br)cc2)Oc2cc(O)ccc21 | 23% | / | ? | 3.8µM* | 4%
CC1CCCN(C(=O)CNC(=O)c2sc3ccccc3c2Cl)C1 (stereo unspecified) | ? | / | 2.5µM* | 15µM* | ?
COCC(=O)Nc1nc(-c2ccc(-c3ccccc3)cc2)cs1 | 2.2µM* | / | 0.79µM* | ? | 0%
CCc1ccc(C(=O)Nn2cnc3ccccc3c2=O)cc1 | 2.5µM* | / | 2.2µM* | 8.5µM* | ?
O=C(NCCc1ccc(Cl)cc1)c1cccn1-c1nnc(N2CCCCC2)s1 | / | / | / | -16% | /
CCS(=O)(=O)Nc1cc(C(=O)O)ccc1C | -1% | 9% | -8% | 0% | 0%
C=CCn1c(C)cc(C(=O)CSc2nc3ccccc3[nH]2)c1C | 0.13µM* | -59% | 0.32µM* | 0.3µM* | ?
Cc1cc(NC(=O)c2ccc(NC(=O)CCS(=O)(=O)c3cccs3)cc2)ccc1Br | / | 16µM* | / | -2% | /
CC(C)Cc1ccc(/C=C/C(=O)N2CCOCC2)cc1 | 2.8µM* | 13µM* | 2.2µM* | 11µM* | ?
O=C(c1cc(Br)ccc1O)c1cc(Br)ccc1O | / | -7%[9.22 µM] | / | / | /
CCCCNC(=O)Nc1ccc(C2SCCS2)cc1 | ? | / | ? | 15µM* | ?
CC#CCN1c2ccccc2[C@]23C[C@@H](C(=O)OC)N(S(=O)(=O)CCCC)C2=NC(C(=O)OC)=C(C(=O)OC)[C@H]13 | / | -8%[9.22 µM] | / | / | /
Cc1cc(C(=O)N/N=C/c2ccc3c(c2)OCO3)c(C)o1 | ? | / | 3.2µM* | 6µM* | ?
COC(=O)c1cc(Nc2cc(C)nc3ncnn23)cc(C(=O)OC)c1 | -1% | 9% | -1% | 5% | 2%
O=C(Nc1ccc(/C=C/c2nc3ccccc3o2)cc1)c1c(F)cccc1F | 3.2µM* | 8.9µM* | 2µM* | 2.1µM* | 1.5µM*
O=c1c(Cl)c(N2CCOCC2)cnn1-c1nc2ccccc2[nH]1 | 2.5µM* | 11µM* | 1.6µM* | 11µM* | ?
O=C(c1ccc(CSc2nc3ccncc3n2Cc2ccccc2F)cc1)N1CCCCC1 | / | -20% | / | ? | /
COc1ccc2nc(-c3ccc(Cl)cc3)cc(C(=O)O)c2c1 | 2% | / | 1% | 8.5µM* | 8%
SMILES | NPC1 promoter act | SMN2 splice enh | Rab9 promoter act | FLuc counter | ELG1 genotox
COc1ccc(CSc2nc3ncccc3[nH]2)cc1 | / | / | / | 19µM* | /
Cc1ccc(S(=O)(=O)N(C)CC(=O)Nc2cc(C)ccn2)cc1 | -2% | / | 1% | ? | 10µM*
CCc1ccc(OCC(=O)N/N=C/c2ccc(OS(=O)(=O)c3ccc(C)cc3)c(OC)c2)cc1 | -1% | 4% | -4% | 5.4µM* | -1%
Cc1nc2ccc(S(=O)(=O)CCC(=O)Nc3ccc(C(C)C)cc3)cc2s1 | / | / | / | -8% | /
CCC(=O)Oc1cc(C(C)(C)C)cc2cc(-c3nc(-c4ccc(OC)cc4OC)no3)c(=O)oc12 | / | / | / | -2% | /
CCOC(=O)C(C)NC(=O)c1c2c(nc3ccccc13)C(=O)N(C1CCCCC1)C2 (stereo unspecified) | / | / | / | -2% | /
CCc1nnc(NC(=O)c2ccc3ccccc3n2)s1 | ? | 2.8µM* | 2.5µM* | 13µM* | -15%
COc1ccc(-c2nc3c(c4c2C[C@H](c2ccccc2)OC4)CN(C(=O)c2cc(I)ccc2F)CC3)c(C)c1 | / | -11%[9.22 µM] | / | / | /
O=C(CNc1ccccc1C(=O)O)c1ccccc1 | 3% | / | ? | 19µM* | 10%
COc1ccc([C@@H](C)NC(=O)c2ccc3oc(C(C)C)nc3c2)cc1 | ? | / | ? | 17µM* | 3%[9.26 µM]
O=C(CCNC(=O)c1ccco1)Nc1nc2ccccc2s1 | 26% | / | ? | ? | 9%
O=C(Nc1cnc2ccccn2c1=O)c1ccc(Cl)cc1Cl | 0.32µM* | 1.6µM* | 0.28µM* | 1.7µM* | ?
Cc1ccc(CNC(=O)CSc2ncc(S(=O)(=O)c3ccc(Br)cc3)c(=O)[nH]2)cc1 | / | -2% | / | 6.7µM* | /
CCc1ccccc1N(C)C(=O)Cn1cnc2sc(C)c(S(=O)(=O)N3CCC(C)CC3)c2c1=O | / | -2% | / | 1% | /
CCOCCO | / | 4% | / | / | /
COc1ccc(Nc2nc(N)nc(CSc3nnc(C)s3)n2)cc1 | 26% | 22µM* | ? | 27µM* | ?
Cc1ccc(-n2c3c(cc(-c4nc(-c5ccc(Cl)cc5)cs4)c2=O)C(=O)CC(C)(C)C3)cc1C | / | 5% | / | 0% | /
COc1cccc(NC(=O)Nc2ccc(Br)cn2)c1 | ? | / | 3.2µM* | ? | ?
COc1ccc(CNC(=O)c2ccc(Cn3c(=O)c4cccn4c4cccnc43)cc2)c(OC)c1 | / | / | / | 3% | /
C/C(=N\NC(=S)NCc1ccccc1)c1ccc(C#N)cc1 | -3% | 9% | -2% | 1% | 7%
CCOc1ccc(NC(=O)Nc2ccc3c(c2)CCC3)cc1 | 25% | / | 16% | -2% | 14%
CCCCOc1ccc(C(=O)Nc2ccc(S(=O)(=O)Nc3nc(C)cc(C)n3)cc2)cc1 | / | -20% | / | ? | /
Cn1/c(=N/N=C/c2ccc(Cl)c([N+](=O)[O-])c2)sc2ccccc21 | ? | 14% | 13% | ? | 0%
CCOc1cc(/C=N/NC(=O)c2ccccn2)ccc1OC(=O)c1cccs1 | 18% | / | 8% | ? | ?
Cc1cc(=O)n(Cc2ccccc2Cl)c2c1c(C)nn2-c1ccccc1 | / | / | / | -1% | /
O=C1NC(c2ccccc2Br)=N/C1=C\c1ccco1 | 13% | / | ? | 0.38µM* | ?
